High-throughput results as filed in PubChem BioAssay.
D1 mod = allosteric modulators of human D1 dopamine receptor; B-score at 10 µM; HEK293 D1, CRE-luciferase, dopamine EC30 potentiation; actives deviate in either direction; AID 641; hit rate 5.9% among 58,000;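 active = luminescence count or its row- and column-corrected plate score outside the 99.7% band of the plate's sample wells, on either side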
hDAT+cocaine = changed human dopamine transporter uptake under cocaine IC80. hit rate 1.3% among 110,000. B-score at 10 µM. Q01959. LLC-PK1 hDAT cells, [14C]-dopamine uptake with cocaine IC80; actives deviate in either direction;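 active = Z score or B-score, a plate-position-corrected score, falls beyond the plate's 99.7% confidence bounds, in either direction; inactive = both scores lie inside the 99.7% bounds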;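 note: scored against the spread of the other compound wells on the same plate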
Target sequence (Q01959 whole entry, looked up): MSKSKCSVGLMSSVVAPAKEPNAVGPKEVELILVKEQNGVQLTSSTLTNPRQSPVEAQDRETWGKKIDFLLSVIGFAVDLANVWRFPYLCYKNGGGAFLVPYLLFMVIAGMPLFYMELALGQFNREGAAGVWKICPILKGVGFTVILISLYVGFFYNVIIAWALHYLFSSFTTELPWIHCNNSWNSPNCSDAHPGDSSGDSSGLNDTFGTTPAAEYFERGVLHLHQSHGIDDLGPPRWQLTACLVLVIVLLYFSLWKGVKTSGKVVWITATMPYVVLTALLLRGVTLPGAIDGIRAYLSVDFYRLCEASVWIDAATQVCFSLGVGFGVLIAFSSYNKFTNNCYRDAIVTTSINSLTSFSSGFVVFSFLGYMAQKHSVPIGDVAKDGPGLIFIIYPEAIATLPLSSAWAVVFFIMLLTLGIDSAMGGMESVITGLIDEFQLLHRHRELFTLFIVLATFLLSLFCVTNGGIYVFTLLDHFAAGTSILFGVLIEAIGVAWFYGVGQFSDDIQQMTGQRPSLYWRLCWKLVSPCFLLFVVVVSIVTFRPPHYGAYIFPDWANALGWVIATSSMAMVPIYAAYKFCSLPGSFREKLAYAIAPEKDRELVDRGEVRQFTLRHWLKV
EphB4 ephrin blk = antagonists of human EphB4-ephrin-B2 interaction; P54760; EphB4 LBD / TNYL-RAW-Alexa532 peptide, fluorescence polarization; inhibition, % at 7 µM; hit rate 0.15% among 97,000;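 active = inhibition above the screen-wide mean inhibition plus 3 SD, cut at about 15% in these data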;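 note: 0% = DMSO wells and 100% = excess unlabeled TNYL-RAW peptide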
* = called active by the depositor. The sample as a whole holds a higher share of hits than the screen did.

How did CC1CCCC(NC(=O)C2CCCN2S(=O)(=O)c2cccc3nsnc23)C1C (centres undefined) do in these assays?
hDAT+cocaine: 0.12; EphB4 ephrin blk: -5

What do the screens show for `CCOc1ccc(CCNC(=O)C2CCCN(C(=O)N(C)C)C2)cc1OCC` (centres undefined)?
D1 mod: -7.9*; hDAT+cocaine: -0.66; EphB4 ephrin blk: -2

Results for COc1ccc(-c2nc3n(c(=O)c2C#N)CCCS3)cc1 ?
D1 mod: 0.5; hDAT+cocaine: -0.68; EphB4 ephrin blk: 5

Results for O=C(Nc1cccn(Cc2ccc(F)cc2)c1=O)NC1CCCCC1 ?
hDAT+cocaine: 2.3*; EphB4 ephrin blk: 4

Results for CCCN=C(C)c1c(-c2ccccc2)[nH]n(-c2nc3ccccc3s2)c1=O ?
hDAT+cocaine: -0.24; EphB4 ephrin blk: 2

What do the screens show for `CN(C)S(=O)(=O)n1cnc2ccccc21`?
D1 mod: -0.32; hDAT+cocaine: -0.55; EphB4 ephrin blk: -6

What do the screens show for `c1ccc(-c2nc(CSc3n[nH]c(-c4cccs4)n3)cs2)cc1`?
hDAT+cocaine: 4.1*; EphB4 ephrin blk: 4

What do the screens show for `O=C(c1cc(-c2ccc3c(c2)OCO3)on1)N1CCOCC1`?
D1 mod: -4.5*; hDAT+cocaine: -0.77; EphB4 ephrin blk: 4

Results for O=C(Nc1nc2ccccc2n1CCN1CCCCC1)c1ccco1 ?
D1 mod: -1.3; hDAT+cocaine: 0.97*; EphB4 ephrin blk: 2

How did Cc1sc2ncnc(SCC(=O)NNC(=O)COc3cccc4ccccc34)c2c1C do in these assays?
hDAT+cocaine: -1.9; EphB4 ephrin blk: 5

How did COC(=O)C1=C(C(=O)OC)[C@@H]2Nc3ccccc3[C@@]23C[C@@H](C(=O)OC)N(C(=O)c2cccs2)C3=N1 do in these assays?
hDAT+cocaine: -0.33

How did CC1CCc2nc(NC(=O)Cc3cccs3)sc2C1 (centres undefined) do in these assays?
D1 mod: -0.29; hDAT+cocaine: 0.31; EphB4 ephrin blk: -1

How did CC1CCCN(Cc2cccc(Oc3ccccc3)c2)C1 (centres undefined) do in these assays?
hDAT+cocaine: -0.3; EphB4 ephrin blk: 0

How did C=CCc1ccccc1OCCCCN1CCCC1 do in these assays?
D1 mod: -3*; hDAT+cocaine: -1.2

What do the screens show for `Cc1cc(NC2CCCCC2)nc(N2CCOCC2)n1`?
D1 mod: 0.37; hDAT+cocaine: 0.26; EphB4 ephrin blk: 2

What do the screens show for `Cc1cc(C)c2nc(N3CCCC(C(=O)NCCN4CCOCC4)C3)sc2c1` (centres undefined)?
D1 mod: -0.92; hDAT+cocaine: -0.54; EphB4 ephrin blk: 5

What do the screens show for `Cc1cc(Cl)cc(Br)c1OCCCCn1cncn1`?
D1 mod: -0.65; hDAT+cocaine: 0.18; EphB4 ephrin blk: 7

Results for CCc1ccc(NC(=O)c2cc(C)on2)cc1 ?
D1 mod: -3.1*; hDAT+cocaine: -1.4; EphB4 ephrin blk: -3

How did O=S(=O)(NCc1ccc(Cl)cc1)c1cnc[nH]1 do in these assays?
D1 mod: 0.27; hDAT+cocaine: -1.3; EphB4 ephrin blk: -4

What do the screens show for `COc1ccc(Nc2nc3ccccc3nc2NS(=O)(=O)c2cccs2)cc1`?
hDAT+cocaine: -0.78; EphB4 ephrin blk: 1

Results for COc1cc(-c2nc(S(=O)(=O)c3ccc(Cl)cc3)c(N3CCOCC3)o2)cc(OC)c1OC ?
D1 mod: 3; hDAT+cocaine: 0.18; EphB4 ephrin blk: 4

What do the screens show for `CCOC(=O)Cn1nc(-c2ccccc2)nc1-c1ccccc1`?
D1 mod: -3.5*; hDAT+cocaine: 0.13; EphB4 ephrin blk: 8

What do the screens show for `CN(Cc1ccccc1)Cc1nc2c(c(=O)n(C)c(=O)n2C)n1Cc1ccc(F)cc1`?
D1 mod: -0.14; hDAT+cocaine: -0.32; EphB4 ephrin blk: 1

What do the screens show for `C=CCn1c(SCc2ccc(C#N)cc2)nnc1-c1ccc(C)cc1`?
hDAT+cocaine: 1.8; EphB4 ephrin blk: 2

Results for COc1ccc(C2C3=C(CC(C)(C)CC3=O)Nc3cc4c(cc32)OCO4)cc1 (centres undefined) ?
hDAT+cocaine: 2.5*; EphB4 ephrin blk: -4

How did Cc1ccc(-n2c(=O)[nH]c3c(C(N)=O)nc(-c4ccc(C)o4)nc32)cc1 do in these assays?
D1 mod: 1.6; EphB4 ephrin blk: -5

What do the screens show for `O=C(CCc1ccccc1)NNC(=S)NC(=O)c1ccc(Cl)cc1`?
hDAT+cocaine: -0.022; EphB4 ephrin blk: 4

Results for Cn1c(NC(=O)c2ccccc2)cc(=O)n(C)c1=O ?
D1 mod: 0.24; hDAT+cocaine: -0.0081; EphB4 ephrin blk: 2

What do the screens show for `Cc1cc(-c2ccco2)c(C#N)c2nc3ccccc3n12`?
D1 mod: 1.4; hDAT+cocaine: -0.23

Results for Cc1cccc(NC(=S)NC2CC3CCCC(C2)N3Cc2cccs2)c1 (centres undefined) ?
hDAT+cocaine: 0.036; EphB4 ephrin blk: -9

Results for CCOc1ccc(NC2=NCC(=O)N2Cc2cccs2)cc1 ?
hDAT+cocaine: 0.61; EphB4 ephrin blk: 2

What do the screens show for `CC(C)OC(=O)C(C)Oc1ccc(C(=O)NCCc2ccccc2)cc1` (centres undefined)?
hDAT+cocaine: -7.1*; EphB4 ephrin blk: 1

Results for C#C[C@]1(O)CCC2C3CCC4=Cc5oncc5CC4(C)C3CCC21C (some centres undefined) ?
hDAT+cocaine: -0.6

Results for CC1CCCC(C)N1C(=O)c1cccc2c1-c1ccccc1/C2=N/O (centres undefined) ?
hDAT+cocaine: 4*; EphB4 ephrin blk: 7

Results for CO/N=C/c1ccc(N2CCN(C(=O)c3ccc(Cl)cc3Cl)CC2)c([N+](=O)[O-])c1 ?
hDAT+cocaine: 1.4; EphB4 ephrin blk: -3

Results for COc1cccc(C(=O)N2CCN(C(=O)c3cccs3)CC2)c1OC ?
D1 mod: -0.21; hDAT+cocaine: 0.036; EphB4 ephrin blk: -4

What do the screens show for `C=CCn1c(N)c(C(=O)OC(C)(C)C)c2nc3ccccc3nc21`?
D1 mod: 4.7; hDAT+cocaine: 0.39; EphB4 ephrin blk: 6

How did CCc1nc(SCC(=O)Nc2sc(C)c(C)c2C(=O)OC)c2ccccc2n1 do in these assays?
hDAT+cocaine: 0.066; EphB4 ephrin blk: -1

Results for CCSc1nc(N)c2c(C)c(C)sc2n1 ?
hDAT+cocaine: -0.82; EphB4 ephrin blk: -5

Results for O=C(NC1CCCCC1)NC1(C(=O)N2CCN3CCCC3C2)CCCCC1 (centres undefined) ?
D1 mod: -3*; hDAT+cocaine: 0.028; EphB4 ephrin blk: 1

What do the screens show for `CCCS(=O)(=O)N1CCN(S(=O)(=O)c2ccccc2)CC1`?
hDAT+cocaine: 0.23; EphB4 ephrin blk: -4

How did Nc1ccccc1Nc1ccccc1 do in these assays?
hDAT+cocaine: 2.5*; EphB4 ephrin blk: 0

Results for CC(O)c1nc2ccccc2n1Cc1nnc(-c2ccc(Cl)cc2)o1 (centres undefined) ?
D1 mod: -4.6*; hDAT+cocaine: 0.025; EphB4 ephrin blk: 0

Results for Cc1ccc(S(=O)(=O)c2ccc(Oc3cccc(C)c3)cc2)cc1 ?
hDAT+cocaine: 0.96; EphB4 ephrin blk: 6

What do the screens show for `CCC(C)(C)n1nnnc1CN1CCC(NC(=O)c2ccc(Br)cc2)CC1`?
hDAT+cocaine: 1.8*; EphB4 ephrin blk: 8

How did COC(CNC(=O)C1CC(=O)N(CCc2ccccc2)C1)OC (centres undefined) do in these assays?
hDAT+cocaine: 0.34; EphB4 ephrin blk: -8
